We go through 40 molecules from PubChem BioAssay (NCATS).

Inconclusive results are not listed. Unmarked numbers belong to inactive results. Calls of active or inactive are those of the source. Calls come from the whole dose curve; as a rule, active = well fitted curve in the direction sought with a large enough effect; inconclusive = small, poorly fitted or top-dose-only effect, or another doubt; inactive = no such curve, though single readings can be large; an effect the other way counts as inactive or inconclusive.

Chain of Rap guanine nucleotide exchange factor 3 (Homo sapiens) (O95398 whole entry, looked up): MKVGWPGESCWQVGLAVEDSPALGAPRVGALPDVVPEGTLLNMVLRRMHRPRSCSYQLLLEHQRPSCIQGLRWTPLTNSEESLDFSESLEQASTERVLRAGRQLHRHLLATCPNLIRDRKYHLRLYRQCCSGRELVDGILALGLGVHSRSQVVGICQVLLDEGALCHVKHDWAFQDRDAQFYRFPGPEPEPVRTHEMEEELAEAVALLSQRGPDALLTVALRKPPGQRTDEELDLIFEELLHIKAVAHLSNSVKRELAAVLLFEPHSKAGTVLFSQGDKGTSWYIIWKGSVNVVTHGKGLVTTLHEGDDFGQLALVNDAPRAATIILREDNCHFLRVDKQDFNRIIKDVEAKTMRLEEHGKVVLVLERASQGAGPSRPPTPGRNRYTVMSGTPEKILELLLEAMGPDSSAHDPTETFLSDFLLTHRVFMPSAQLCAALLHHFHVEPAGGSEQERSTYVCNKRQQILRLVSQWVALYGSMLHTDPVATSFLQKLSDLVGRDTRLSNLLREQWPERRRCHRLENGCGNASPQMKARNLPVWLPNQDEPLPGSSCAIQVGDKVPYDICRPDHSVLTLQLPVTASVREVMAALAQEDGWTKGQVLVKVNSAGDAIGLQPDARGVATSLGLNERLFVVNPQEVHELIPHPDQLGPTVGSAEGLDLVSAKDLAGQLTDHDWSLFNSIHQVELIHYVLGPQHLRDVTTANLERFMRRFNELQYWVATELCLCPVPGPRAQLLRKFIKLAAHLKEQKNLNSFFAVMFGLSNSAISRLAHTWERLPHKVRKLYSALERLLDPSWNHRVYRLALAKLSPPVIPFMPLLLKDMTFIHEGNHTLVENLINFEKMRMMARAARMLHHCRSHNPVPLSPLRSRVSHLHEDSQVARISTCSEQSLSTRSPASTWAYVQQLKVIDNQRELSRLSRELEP

The target of one experiment is Rap guanine nucleotide exchange factor 3 (Homo sapiens) (UniProt O95398). The experiment is described as follows: Confirmatory qHTS for antagonist of cAMP-regulated guanine nucleotide exchange factor 3 (EPAC1) (AID 1645880).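 For activity, negative = inhibition: plate controls were DMSO only for no effect and full effect of the ATA control for full effect.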 Note: nearly all actives have a fitted effect of over 55% in size. Note: potency is the fitted concentration of half-maximal effect. As to conditions: EPAC1 Rap1B-BODIPY-GDP exchange, fluorescence; activity, negative = inhibition: at 115 µM (top of the series). In a few lines:
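Released BODIPY-GDP fluoresces less than Rap1-bound BODIPY-GDP; the signal is followed at 480/540 nm at 5-min intervals over 30 min, after 5 min at room temperature. Reactions contain 100 nM EPAC1, 250 nM RAP1B-BODIPY-GDP and 50 uM GDP; results are normalized to ATA and DMSO.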
(In general: qHTS replaces the single test concentration by a dilution series.)
Regarding `O=C(CSc1nccn1C1CCCC1)Nc1cc(C(F)(F)F)ccc1Cl`, the “activity, negative = inhibition” value is -44.9%.

Turning to `COc1cc(NC(=O)CCc2c(C)nc3c4c(C)cc(C)nc4nn3c2C)cc(OC)c1`, the “activity, negative = inhibition” value was -6.83%.

As to `COC(=O)c1ccccc1NC(=O)c1nn(-c2ccc(OC)cc2)c(=O)c2c1c1ccccc1n2C`, the “activity, negative = inhibition” value is -2.79%.

Turning to `Cc1ccc(S(=O)(=O)CCC(=O)Nc2sccc2C#N)cc1`, the “activity, negative = inhibition” value was -15.8%.

In the case of `COc1cnc(-c2ccccc2)c(-c2ccccc2)n1`, the “activity, negative = inhibition” value was -12.2%.

`COc1ccc(C(=O)Nc2cccc(/C=C(/CCC(=O)O)c3nc4ccccc4s3)c2)cc1`: the Potency is 15.1 µM (active).

In the case of `O=C(Nc1nc2ccc(Cl)cc2s1)C1CCCO1` (stereo not given), the “activity, negative = inhibition” value is -17.2%.

`O=C(c1ccco1)N(Cc1cccs1)c1ccc(F)cc1`: the “activity, negative = inhibition” value was -10%.

As to `CCN1C(=O)/C(=C/c2ccc(OCc3ccc(C(=O)O)cc3)c(Cl)c2)NC1=S`, the Potency was 42.6 µM (active).

Consider `O=C(COC(=O)Cc1c(Cl)cccc1Cl)NCC1CCCO1` (stereo not given), for which the “activity, negative = inhibition” value is -12.1%.

`C/C(CC(=O)Nc1ccc(Cl)c(C(F)(F)F)c1)=N\NC(=O)c1cnccn1`: the “activity, negative = inhibition” value was -28.1%.

Turning to `O=C(O)C1CC(=O)N(c2ccc(OCc3c(F)cccc3Cl)cc2)C1` (stereo not given), the “activity, negative = inhibition” value is -12.7%.

With `CC1Cc2nc(SCC(=O)N3CCCc4ccccc43)n(C)c(=O)c2S1` (stereo not given), the “activity, negative = inhibition” value was -20.9%.

For the molecule `CC1CCC/C(=C\Nc2ccc(O)cc2)C1=O` (stereo not given), the “activity, negative = inhibition” value is -20.3%.

Turning to `O=C1COc2ccc(C(=O)COC(=O)c3ccc([N+](=O)[O-])cc3Cl)cc2N1`, the “activity, negative = inhibition” value was -19.7%.

For `Cc1ccccc1NC1c2ccccc2C(=O)N1Cc1ccco1` (stereo not given), the “activity, negative = inhibition” value is -14.1%.

For the molecule `Cn1cccc1/C=C1\CCC/C(=C\c2cccn2C)C1=O`, the Potency is 75.7 µM (active).

For `COc1ccc2nc3oc(C(=O)Nc4cccc(C(F)(F)F)c4)cc3cc2c1`, the “activity, negative = inhibition” value is -13.1%.

On to `COc1ccc(NC(=O)CCCSc2nc(-c3ccco3)cc(C(F)(F)F)n2)cc1`, for which the “activity, negative = inhibition” value is -42.6%.

As to `CCc1cc2c(=O)c(-c3nc4ccccc4n3C)coc2c(CN2CCCCC2C)c1O` (stereo not given), the “activity, negative = inhibition” value was -13.8%.

Consider `NC(=O)c1ccsc1NC(=O)CS(=O)(=O)c1ccc(F)cc1`, for which the “activity, negative = inhibition” value is -8.88%.

Consider `CCOc1cnc(-c2c(-c3c(Cl)cccc3Cl)noc2C)o1`, for which the “activity, negative = inhibition” value was -13.7%.

With `O=C(NCc1ccc(F)cc1)C(c1cccnc1)N(C(=O)c1csnn1)c1ccccc1` (stereo not given), the “activity, negative = inhibition” value is -2.97%.

For `COc1ccc(C2CC(c3ccccc3OC(C)=O)=NN2C(C)=O)cc1` (stereo not given), the “activity, negative = inhibition” value was -24.3%.

Regarding `Cc1cc(C)cc(OCCSc2nc(-c3ccc(C(C)(C)C)cc3)nc3cc(=O)[nH]n23)c1`, the Potency is 67.5 µM (active).

In the case of `COc1ccc(/C(N)=N/OC(=O)c2ccc(C)c([N+](=O)[O-])c2)cc1`, the “activity, negative = inhibition” value is -12.7%.

Turning to `CCCCn1nnc(NC(=O)c2ccco2)n1`, the “activity, negative = inhibition” value was -8.72%.

Consider `CCCSc1nc(C)cc(C)c1S(=O)(=O)c1ccccc1C`, for which the “activity, negative = inhibition” value is -16.9%.

Consider `O=C(NCc1ccco1)c1sc(=S)n2c1[nH]c(=O)c1ccccc12`, for which the Potency is 14.1 µM (active).

Regarding `COc1cccc(OC)c1C(=O)NC(=S)NNC(=O)[C@H]1C[C@@H]1c1ccccc1`, the “activity, negative = inhibition” value was -22.7%.

For the molecule `COc1ccc(CCNC2CC(=O)N(CCc3ccc(OC)c(OC)c3)C2=O)cc1` (stereo not given), the “activity, negative = inhibition” value was -14.5%.

Take `CSc1ccccc1C(=O)Nc1ccc(C)cc1C`: the “activity, negative = inhibition” value was -27.2%.

For the molecule `Cc1ccc(-n2nnnc2SCC(=O)NCC2(N3CCOCC3)CCCCC2)cc1`, the “activity, negative = inhibition” value is -20.4%.

For the molecule `COc1cc2c(c(OC)c1OC)C(c1ccc3c(c1)OCO3)CC(=O)O2` (stereo not given), the “activity, negative = inhibition” value was -16.3%.

Regarding `COc1cccc(C(=O)NC(=S)N2c3ccccc3CC2C)c1OC` (stereo not given), the “activity, negative = inhibition” value is -28.9%.

As for `CCc1nnc(NS(=O)(=O)c2ccc(NC(=S)NC(=O)c3ccc(Br)cc3)cc2)s1`, the Potency is 60.1 µM (active).

`CC(C)Oc1nc(-c2ccccc2Cl)nc2ccccc12`: the “activity, negative = inhibition” value was -15.1%.

Consider `CCOC(=O)N1CCN(C(=O)C(C)(C)Oc2ccc(Cl)cc2)CC1`, for which the “activity, negative = inhibition” value is -19.3%.

For `COc1ccc(-n2c(SCC(=O)Nc3ccccc3OC)nc(O)cc2=O)cc1`, the “activity, negative = inhibition” value was -13.8%.

Regarding `CCOc1ccc2nc(S(=O)(=O)NC(=O)C3(C)CCN3C(=O)CCc3cccs3)sc2c1` (stereo not given), the “activity, negative = inhibition” value was -11%.

The target is the same in a further experiment. The experiment is described as follows: Confirmatory qHTS for agonist of cAMP-regulated guanine nucleotide exchange factor 3 (EPAC1) (AID 1645881).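 Note: EPAC1 catalysed release of BODIPY-GDP from Rap1B seen as fluorescence loss; 100% = effect of cAMP agonist control; nearly all actives have a fitted effect of over 75% in size.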 As to conditions: EPAC1 Rap1B BODIPY-GDP exchange fluorescence; series mostly up to 154 µM; activation: at the top concentration.
For `O=C(CSc1nccn1C1CCCC1)Nc1cc(C(F)(F)F)ccc1Cl`, the “activation” value was 11.9%.

In the case of `COc1cc(NC(=O)CCc2c(C)nc3c4c(C)cc(C)nc4nn3c2C)cc(OC)c1`, the “activation” value is -9.43%.

Regarding `COC(=O)c1ccccc1NC(=O)c1nn(-c2ccc(OC)cc2)c(=O)c2c1c1ccccc1n2C`, the “activation” value is 7.35%.

Take `Cc1ccc(S(=O)(=O)CCC(=O)Nc2sccc2C#N)cc1`: the “activation” value was 12%.

On to `COc1cnc(-c2ccccc2)c(-c2ccccc2)n1`, for which the “activation” value is 8.43%.

Regarding `COc1ccc(C(=O)Nc2cccc(/C=C(/CCC(=O)O)c3nc4ccccc4s3)c2)cc1`, the “activation” value is -2.26%.

With `O=C(Nc1nc2ccc(Cl)cc2s1)C1CCCO1` (stereo not given), the “activation” value is 11.2%.

Consider `O=C(c1ccco1)N(Cc1cccs1)c1ccc(F)cc1`, for which the “activation” value was 10.3%.

Regarding `CCN1C(=O)/C(=C/c2ccc(OCc3ccc(C(=O)O)cc3)c(Cl)c2)NC1=S`, the “activation” value was -6.3%.

Turning to `O=C(COC(=O)Cc1c(Cl)cccc1Cl)NCC1CCCO1` (stereo not given), the “activation” value is 0.348%.

Regarding `C/C(CC(=O)Nc1ccc(Cl)c(C(F)(F)F)c1)=N\NC(=O)c1cnccn1`, the “activation” value is 5.88%.

In the case of `O=C(O)C1CC(=O)N(c2ccc(OCc3c(F)cccc3Cl)cc2)C1` (stereo not given), the “activation” value was 0.915%.

`CC1Cc2nc(SCC(=O)N3CCCc4ccccc43)n(C)c(=O)c2S1` (stereo not given): the “activation” value was -1.47%.

Turning to `CC1CCC/C(=C\Nc2ccc(O)cc2)C1=O` (stereo not given), the “activation” value was 6.67%.

For `O=C1COc2ccc(C(=O)COC(=O)c3ccc([N+](=O)[O-])cc3Cl)cc2N1`, the “activation” value was 10.8%.

Consider `Cc1ccccc1NC1c2ccccc2C(=O)N1Cc1ccco1` (stereo not given), for which the “activation” value was 6.92%.

For the molecule `Cn1cccc1/C=C1\CCC/C(=C\c2cccn2C)C1=O`, the “activation” value was -80.3%.

Turning to `COc1ccc2nc3oc(C(=O)Nc4cccc(C(F)(F)F)c4)cc3cc2c1`, the “activation” value was 3.52%.

Take `COc1ccc(NC(=O)CCCSc2nc(-c3ccco3)cc(C(F)(F)F)n2)cc1`: the “activation” value was -16.5%.

As for `CCc1cc2c(=O)c(-c3nc4ccccc4n3C)coc2c(CN2CCCCC2C)c1O` (stereo not given), the “activation” value was 10.1%.

For `NC(=O)c1ccsc1NC(=O)CS(=O)(=O)c1ccc(F)cc1`, the “activation” value was 9.75%.

Take `CCOc1cnc(-c2c(-c3c(Cl)cccc3Cl)noc2C)o1`: the “activation” value is 16.5%.

As to `O=C(NCc1ccc(F)cc1)C(c1cccnc1)N(C(=O)c1csnn1)c1ccccc1` (stereo not given), the “activation” value was 0.551%.

For `COc1ccc(C2CC(c3ccccc3OC(C)=O)=NN2C(C)=O)cc1` (stereo not given), the “activation” value is 7.89%.

Take `Cc1cc(C)cc(OCCSc2nc(-c3ccc(C(C)(C)C)cc3)nc3cc(=O)[nH]n23)c1`: the “activation” value was -49.8%.

As to `COc1ccc(/C(N)=N/OC(=O)c2ccc(C)c([N+](=O)[O-])c2)cc1`, the “activation” value was 1.16%.

Consider `CCCCn1nnc(NC(=O)c2ccco2)n1`, for which the “activation” value is 10.1%.

Take `CCCSc1nc(C)cc(C)c1S(=O)(=O)c1ccccc1C`: the “activation” value is 12.8%.

Take `O=C(NCc1ccco1)c1sc(=S)n2c1[nH]c(=O)c1ccccc12`: the “activation” value was -17.5%.

Consider `COc1cccc(OC)c1C(=O)NC(=S)NNC(=O)[C@H]1C[C@@H]1c1ccccc1`, for which the “activation” value was 2.16%.

For `COc1ccc(CCNC2CC(=O)N(CCc3ccc(OC)c(OC)c3)C2=O)cc1` (stereo not given), the “activation” value is 1.94%.

Take `CSc1ccccc1C(=O)Nc1ccc(C)cc1C`: the “activation” value was -14.4%.

For the molecule `Cc1ccc(-n2nnnc2SCC(=O)NCC2(N3CCOCC3)CCCCC2)cc1`, the “activation” value is 10.6%.

Regarding `COc1cc2c(c(OC)c1OC)C(c1ccc3c(c1)OCO3)CC(=O)O2` (stereo not given), the “activation” value was 7.38%.

Regarding `COc1cccc(C(=O)NC(=S)N2c3ccccc3CC2C)c1OC` (stereo not given), the “activation” value was 18.8%.

For the molecule `CCc1nnc(NS(=O)(=O)c2ccc(NC(=S)NC(=O)c3ccc(Br)cc3)cc2)s1`, the “activation” value is -5.42%.

Take `CC(C)Oc1nc(-c2ccccc2Cl)nc2ccccc12`: the “activation” value is 8.54%.

On to `CCOC(=O)N1CCN(C(=O)C(C)(C)Oc2ccc(Cl)cc2)CC1`, for which the “activation” value was -1.57%.

For the molecule `COc1ccc(-n2c(SCC(=O)Nc3ccccc3OC)nc(O)cc2=O)cc1`, the “activation” value was 2.01%.

`CCOc1ccc2nc(S(=O)(=O)NC(=O)C3(C)CCN3C(=O)CCc3cccs3)sc2c1` (stereo not given): the “activation” value is 5.07%.
